Bioassay records (PubChem BioAssay)
HIF act – HIF pathway transcriptional activators, primary screen, cell-based, U2OS HRE-luciferase, luminescence | 0.32% of 300,000 active | activation, % at 7.5 µM (by protocol) | AID 1910, 2009 | U2OS HRE-luciferase reporter; normalized: DMSO 0%, desferrioxamine 100%;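 active means mean activation of at least 10% of the iron chelator positive control signal, with at least half of replicates also reaching 10%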
NTR1 agonist – agonists of human NTR1, primary screen, imaging, U2OS cells, beta-arrestin-GFP, high content; Neurotensin receptor type 1 (Homo sapiens), P30989; NTR1-U2OS beta-arrestin-GFP spot imaging, agonist mode; activation, % at 20 µM; 0.17% of 330,000 active;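 active means activation at or above 40% of the spot to cytoplasm intensity ratio, with at least 20 cells analyzed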
Target sequence (P30989 whole entry, looked up): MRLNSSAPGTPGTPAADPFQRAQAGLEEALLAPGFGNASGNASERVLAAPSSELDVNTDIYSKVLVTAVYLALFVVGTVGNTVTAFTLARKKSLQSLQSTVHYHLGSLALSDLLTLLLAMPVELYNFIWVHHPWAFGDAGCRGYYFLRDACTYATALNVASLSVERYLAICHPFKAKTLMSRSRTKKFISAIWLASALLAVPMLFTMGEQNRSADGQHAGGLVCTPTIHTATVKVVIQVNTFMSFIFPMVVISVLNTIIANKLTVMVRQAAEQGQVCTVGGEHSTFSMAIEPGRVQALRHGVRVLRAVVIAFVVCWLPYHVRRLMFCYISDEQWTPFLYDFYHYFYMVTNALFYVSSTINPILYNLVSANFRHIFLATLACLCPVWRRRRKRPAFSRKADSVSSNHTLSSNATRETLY
Platelet DG rel – inhibitors of platelet dense granule secretion, primary screen, cell-based, MLPCN, human platelets | 0.22% of 300,000 active | human platelet-rich plasma, SFLLRN dense granule ATP release, luminescence | inhibition, %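 (compounds screened at 7.5 µM in platelet-rich plasma)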;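 active means mean replicate score, as percent of positive control, at or above 50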
Large screens that a line does not name were inactive. Hits are enriched below; roughly 0.63% of the tested compounds scored in any of these assays.

Cc1nnc(SCc2ccc(F)cc2)n1NC/C=C/c1ccccc1	none
COc1ccc(C(=O)O/N=C(\N)c2ccccc2)cc1	Platelet DG rel 66.8
CCN(CCCCCN(C)C)Cc1cc2ccccc2o1	HIF act 684.5
CCn1c(=O)c(=O)[nH]c2cc(C(=O)N3CCN(c4ccccc4F)CC3)ccc21	none
CCCc1c(C(=O)N/N=C/c2c(OC)ccc3ccccc23)nnn1-c1nonc1N	none
O=C(N/N=C/c1ccccn1)c1ccccc1	none
CCOC(=O)c1c(NC(=O)CC2Sc3ccc(C(F)(F)F)cc3NC2=O)sc(C)c1C (stereo not given)	none
COc1ccc(-c2nc(C#N)c(N3CCN(C(=O)c4ccco4)CC3)o2)cc1OC	HIF act 11
COc1cccc(-c2c(C(=O)N/N=C(\C)c3ccncc3)nnn2-c2nonc2N)c1	none
Cc1nc(CCNC(=O)Cc2ccc(Cl)cc2)cs1	none
CC(NS(C)(=O)=O)C(c1cccs1)N1CCN(Cc2ccccc2)CC1 (stereo not given)	Platelet DG rel 65.3
COc1ccccc1-c1nc(C#N)c(N2CCN(C(=O)c3ccco3)CC2)o1	none
CCn1c(SCC(=O)Nc2nc(C)cs2)nnc1-c1ccco1	none
Cc1ccc(-n2c(N)c(C#N)c(-c3ccccc3)c(C#N)c2=O)cc1	Platelet DG rel 87
CCCC(=O)Nc1ccc(C(=O)Nc2nnc(COC)s2)cc1	none
COc1cccc(-c2ccc(NC(=O)C3CCCN(CCCn4nc(C)cc4C)C3)cc2)c1 (stereo not given)	none
CCOC(=O)C1=C(N)OC2=C(C(=O)CC(C)(C)C2)C1c1ccccc1OCC#N (stereo not given)	none
CCOC(=O)/C(C#N)=C/N1CCOCC1	none
CCCCOc1cccc(-c2nnc(NC(=O)CSc3ccc(C)cc3)s2)c1	none
Cc1ccc(-c2cc(C(=O)NCc3ccc4c(c3)OCO4)[nH]n2)c(O)c1C	none
Cc1ccc(-c2nc3cccnc3o2)cc1NC(=O)COc1ccc(Cl)cc1C	none
CC1(C)Cc2c(cnn2-c2ccccc2)C(NC(=O)CCCN2CCCCC2=O)C1 (stereo not given)	none
Cc1onc(-c2c(F)cccc2Cl)c1C(=O)Nc1ccc(Cl)c(S(=O)(=O)N(C)C)c1	none (no result: HIF act, Platelet DG rel)
CC(=O)Nc1ccc(NC(=O)C(C)OC(=O)CCCOc2ccc(Cl)cc2C)cc1 (stereo not given)	none
Oc1ccc(C[C@@H]2CNCCN2CCc2cc(C(F)(F)F)cc(C(F)(F)F)c2)cc1	none
COc1cc(N/N=C(\C)c2ccc(N)cc2)nc(-c2ccccc2)n1	none
O=C(NC(=S)Nc1ccccc1)c1cc(-c2ccccc2)nc2ccccc12	none
O=C(CN1CCN(c2cccc(C(F)(F)F)c2)CC1)NCc1ccccc1	none
CCOC(=O)c1cnc2c(ccc3ccccc32)c1NCCN(C)C	none
CCN(CC)c1ccc2c(Cl)c(Br)c(=O)oc2c1	HIF act 14
O=C(NCCCN1CCOCC1)c1cc(Cl)ccc1[N+](=O)[O-]	none
COc1ccc(N/N=C(/N=Nc2nc(C)cc(=O)[nH]2)c2ccccc2)cc1	HIF act 143
Oc1ccc(-c2cn3ccccc3n2)cc1O	HIF act 45.0
COc1cc2nc(Nc3ccc(C)c(Cl)c3)nc(N)c2cc1OC	none
Cc1ccc(-c2noc(CN3CCN(C(c4ccccc4)c4ccccc4)CC3)n2)cc1	none
Nc1ncnc(Nc2ccccc2)n1	none
CC1CN(C(c2cccs2)c2sc3ncnn3c2O)CC(C)O1 (stereo not given)	none
COc1ccc(/C=N/N(C)c2cc(=O)n(C)c(=O)[nH]2)cc1OC	Platelet DG rel 74
CCOC(=O)C1CCN(C(=O)CCc2nnc3ccc(NCc4ccco4)nn23)CC1	Platelet DG rel 70
CCn1c(Cc2cccn2C)nnc1SCC(=O)c1ccc(C)cc1	Platelet DG rel 58
Cc1ccc(C(=O)NCC(=O)NCc2ccccc2F)s1	none (no result: HIF act, Platelet DG rel)
O=C(c1ccc(S(=O)(=O)Cc2ccccc2Cl)c([N+](=O)[O-])c1)N1CCOCC1	none
Cc1cc(SCC(=O)Nc2ccccc2C)nc(C)n1	none
Cc1cc(C)n(CCC(=O)N/N=C/c2c(O)ccc3ccccc23)n1	HIF act 17
COc1cccc(NC(=O)c2c([N+](=O)[O-])cnn2C)c1	none
COc1ccc(N2CCN(S(=O)(=O)CCNC(=O)c3ccc4c(c3)OCO4)CC2)cc1	none
NC(=O)Nn1c(CCC(=O)O)ccc1-c1ccc(Br)cc1	none
COc1ccc(S(=O)(=O)Cc2ccc(C(=O)N3CCN(c4cccc(C)c4C)CC3)o2)cc1	none (no result: HIF act)
CC(CCc1ccccc1)NC(=O)COC(=O)c1ccc([N+](=O)[O-])cc1 (stereo not given)	none
Cc1nn(-c2nc3ccccc3[nH]2)c(=O)c2ccccc12	Platelet DG rel 81 (no result: NTR1 agonist)
CCOc1ccc2c(C)c(Cl)c(=O)oc2c1	HIF act 95.7
CCc1ccc(NC(=O)CSc2ccc(-c3ccccn3)nn2)cc1	HIF act 12.6
c1ccc(-c2nc(-c3ccccn3)no2)cc1	none
CCCCn1c(SCC(=O)c2ccc(O)cc2O)nc2cc(S(N)(=O)=O)ccc21	none
Cc1ccc(-c2ccc(=O)n(Cc3ccc(F)cc3)n2)cc1	none
COc1cc(OC)c(C(=O)Nc2ccncc2)cc1OC	none
Cc1ccn2cc(-c3cccc(NC(=O)C(C)C)c3)nc2c1	none
CC(C)S(=O)(=O)c1csc(C(=O)Nc2ccc(F)cc2)c1N	Platelet DG rel 57.1
O=C(O)c1ccccc1-n1cnnn1	none
COc1ccc2c(c1)C1C=CCC1C(c1cc3c(cc1Br)OCO3)N2 (stereo not given)	none
O=C(Nc1ccccc1)c1ccn[nH]1	none
C#Cc1ccc([C@@H]2C=C(C(=O)OCC=C)O[C@H](OCC)[C@H]2CCCO)cc1	none
CC(C)COc1ccc(C(=O)Nc2ccc(NC(=O)c3ccco3)c(Cl)c2)cc1	Platelet DG rel 49.7
O=[N+]([O-])c1c(Nc2ccc(O)cc2)cc(Cl)c2nonc12	Platelet DG rel 55.6
Clc1ccc(CSc2ccc(-c3cccnc3)nn2)cc1	none
O=S(=O)(O)c1nc2ccccc2n1Cc1cccc2ccccc12	none
Cc1ccccc1NC(=O)N1CCN(C/C=C/c2ccccc2)CC1	none
O=[N+]([O-])c1ccc(N=Nc2c(Cl)cc(O)cc2Cl)cc1	Platelet DG rel 73 (no result: NTR1 agonist)
O=C(c1ccccc1[N+](=O)[O-])N1CCCC(C(=O)N2CCCCCC2)C1 (stereo not given)	none
CCc1ccc(C(=O)COC(=O)CNC(=O)c2ccco2)cc1	Platelet DG rel 51
COCCNC(=O)/C(C#N)=C/c1ccc(O)cc1	Platelet DG rel 85.6
CCOC(=O)C1CCCN(C(=O)c2ccc3oc(CCc4ccccc4)nc3c2)C1 (stereo not given)	HIF act 63
CCOC(=O)c1c(C)[nH]c(C(=O)COC(=O)CCC(=O)c2ccc3c(c2)OCCO3)c1C	none
COC(=O)c1ccccc1NC(NC(=O)c1ccco1)C(=O)c1ccc(C)cc1 (stereo not given)	none
COc1cccc(OCCNC(=O)c2cccc(OC)c2)c1	Platelet DG rel 53.4
Cc1[nH]c(=O)[nH]c(=O)c1/C=N/NC(=O)CCCCCNC(=O)OC(C)(C)C	none
O=C(COC(=O)/C=C/c1cn(-c2ccccc2)nc1-c1ccc2c(c1)OCCO2)NC1CCS(=O)(=O)C1 (stereo not given)	Platelet DG rel 52.5
CCOC(=O)Cc1ccc2sc(-c3ccccc3)nc2c1	Platelet DG rel 55.1
CCOC(=O)N1CCC(N(CCOC)C(=S)Nc2cccc(SC)c2)CC1	none
CCOC(=O)C1CCN(c2ccc([N+](=O)[O-])cc2)CC1	none
CCSc1nnc(NC(=O)CSc2nccn2-c2cccc(C)c2)s1	none
CC(C)(C)OC(=O)N1CCC[C@H]1c1nnc(SCc2c(Cl)cccc2Cl)o1	none
